Screening results (PubChem)
uPA generation = blocks generation of uPA at the cell surface; cell surface uPA generation assay, qHTS; Potency, µM (series often up to 38.3 µM), for the others: at the highest dose activity change, negative = inhibition, most hits filed as inhibitors; actives 0.31% (n = 330,000); active = well fitted inhibition curve with a large enough effect; inconclusive = small, poorly fitted or top-dose-only effect; inactive = no such curve, though single readings can be large or run the other way; tested in mouse RAW 264.7 cells; note: potency is the fitted concentration of half-maximal effect; % is set by controls: 0 for no effect and ±100 for the full control effect; nearly all actives have a fitted effect of over 55% in size
MBNL1 CUG block = MBNL1-poly(CUG) RNA binding inhibition. Q9NR56. TR-FRET MBNL1-His/biotin-(CUG)12 binding, 665/545 ratio. Potency, µM (titrated, usually from 57.5 µM), for the others: top-dose activity change, negative = inhibition, actives largely listed as inhibitors. actives 0.036% (n = 280,000); active = well fitted inhibition curve with a large enough effect in the signal ratio, with a control signal flat, not every such curve was filed as active; inconclusive = small, poorly fitted or top-dose-only effect, or effect the other way, or a change in a side signal; inactive = no such curve, though single readings can be large or run the other way; the % refers to the signal ratio; note: potency is the fitted concentration of half-maximal effect; % is set by controls: 0 for no effect and ±100 for the full control effect
Target sequence (Q9NR56 whole entry, looked up): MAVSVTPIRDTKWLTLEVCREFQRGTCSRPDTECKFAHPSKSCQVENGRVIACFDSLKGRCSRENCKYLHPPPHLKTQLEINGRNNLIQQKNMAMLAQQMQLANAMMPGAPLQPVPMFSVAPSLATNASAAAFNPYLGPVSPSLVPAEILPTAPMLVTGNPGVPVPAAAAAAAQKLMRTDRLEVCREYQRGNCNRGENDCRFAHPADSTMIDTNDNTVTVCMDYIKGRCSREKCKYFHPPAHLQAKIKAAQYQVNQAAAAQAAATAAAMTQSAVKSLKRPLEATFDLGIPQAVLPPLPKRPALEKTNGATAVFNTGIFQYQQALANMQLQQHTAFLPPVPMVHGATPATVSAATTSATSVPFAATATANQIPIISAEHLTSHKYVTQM
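TR-FRET readout: Ex 340 nm, 665/545 nm emission ratio, normalized to buffer-only (basal) and MBNL1-(CUG)12 controls. Complex of MBNL1-His with Biotin-(CUG)12, compounds 92 nM–58 uM, incubated 60 min at room temperature.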
Six1-Eya2 inh = blocks human Six1 binding to Eya2 | Q15475+O00167 | AlphaScreen GST-Six1/His-Eya2 binding, biochemical; hits give low values | activity change, % (no concentration beside the values) | actives 0.56% (n = 360,000) | AID 651725; note: % is set by controls: 0 for no effect and ±100 for the full control effect
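Six1/Eya2 binding was read as AlphaScreen signal after compounds were pinned into GST-Six1 plus His-tagged Eya2 (5X stock 250/500 nM) in pH 8.0 Tris/NaCl/TCEP buffer, beads added, then incubated 1 h, 37 C, dark.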
CtBP-E1A blk = inhibitors of CtBP/E1A interaction. AlphaScreen GST-E1A/His-CtBP binding, 1536-well; hits give low values. activity change, % (concentration not given with the values). actives 0.49% (n = 340,000); note: % is set by controls: 0 for no effect and ±100 for the full control effect
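AlphaScreen with 125 nM GST-E1A and 125 nM His-CtBP (5X stocks) in Tris pH 8.0, 300 mM NaCl, BSA, Tween 20, TCEP. Compounds preincubated 2 h at 37 deg C, then glutathione donor/nickel acceptor beads added for 1 h at 37 deg C in dark.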
Mito fusion yeast = inhibitors of mitochondrial division or activators of mitochondrial fusion. S. cerevisiae fusion-defective mutant growth rescue, CellTiterGlo 48 h. Potency, µM (titrated, usually from 46.1 µM), for the others: top-dose growth rescue (activation), usual class: activators. actives 0.23% (n = 320,000); active = well fitted activation curve with a large enough effect; inconclusive = small, poorly fitted or top-dose-only effect; inactive = no such curve, though single readings can be large or run the other way; note: potency is the fitted concentration of half-maximal effect; % of control where 0% means no effect; nearly all actives have a fitted effect of over 45% in size
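Growth-rescue viability read-out: after 48 h at the non-permissive 37C in glycerol/ethanol YPEG, yeast mitochondrial fusion mutants are measured by CellTiterGlo luminescence; compounds (23 nl pinned per well) restoring growth score as division inhibitors or fusion activators.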
* hit, by the source's call; ? = inconclusive; / = not tested or not shown; [ ] = another dose, or the depositor's remark. Sampled rows, rich in hits. Any-hit rate of the full collection: about 1.1%. Cut-off read from the data, not from the text of the source, unless noted: active = activity change below about -65%; inconclusive = mostly about -30% to -63%; inactive = weaker than that.

SMILES	uPA generation	MBNL1 CUG block	Six1-Eya2 inh	CtBP-E1A blk	Mito fusion yeast
CC1(C(=O)Nc2ccc3c(c2)OCO3)CCN1C(=O)CC1CC1 (stereo not given)	/	/	-1.0	2.2	/
O=C(CSc1ccc2ccccc2n1)N1CCC(c2noc3ccc(F)cc23)CC1	/	-10.9%	-6.1	-0.7	20µM*
CCN(Cc1ccccc1)C(=O)c1oc2ccc(S(=O)(=O)N3CCOCC3)cc2c1C	1.3%	1.4%	-5.2	-0.7	10µM*
CCCc1cc(N2CCN(C(=O)c3ccco3)CC2)n2c(nc3ccccc32)c1C#N	-3.8%	?	?	-67.4*	1.6%
COc1ccc2cc(-c3ccsc3)ncc2c1	8.91µM*	/	4.7	13.0	9.0%
O=C(NC(=S)NNC(=O)c1ccccc1O)c1cccs1	-0.5%	0.5%	-81.6*	-94.6*	-8.7%
CC1CCN(c2ccc(NC(=O)Cc3ccccc3)cc2)CC1	-3.2%	-3.1%	-23.3	-0.5	-1.6%
Cc1ccc(C(=O)NC(=S)NNC(=O)c2ccccc2O)cc1	-14.3%	4.8%	-87.7*	-2.4	-23.0%
COc1cc(/C=N/Nc2ncnc3sc4c(c23)CCC4)ccc1O	-4.0%	/	-67.9*	-82.7*	-0.3%
Cc1cc2c(cc1C)-n1nnnc1C(N(C)CCc1ccccc1)C(=O)N2 (stereo not given)	/	/	-8.2	1.6	/
C[C@@H]1Cc2[nH][nH]c(=O)c2[C@H](C)O1	/	/	-1.5	-0.2	/
COc1ccc([C@]23Cc4cc(OC)c(OC)cc4C(O2)c2c(cc(C)oc2=O)O3)cc1	/	-2.4%[11.5 µM]	/	/	-0.2%[9.22 µM]
COc1ccc(-c2cc3ncc(C)n3c(Nc3ncccc3C(N)=O)n2)cc1OC	/	/	/	/	-1.7%
O=S(=O)(Nc1cccc(-c2cn3cccnc3n2)c1)c1ccc(F)cc1	12.6%	/	-66.7*	-0.9	-5.9%
CCC(C)Sc1ccc([C@@H]2[C@H]3C(=O)N(CC)C(=O)[C@H]3[C@]3(C(=O)OC)CCCCN23)cc1 (stereo not given in full)	-6.9%	/	-3.3	-1.2	?
Cc1[nH]c(N=Nc2ccccc2)nc1N=Nc1ccccc1	-16.9%	?	?	-66.0*	6.9%
Cc1nc2c(=O)[nH]c(=S)[nH]c2[nH]c1=O	2.6%	/	-65.6*	-17.7	/
CCOc1ccc(NC(=O)CC(NCc2ccccn2)C(=O)O)cc1 (stereo not given)	0.5%	12.5%	-90.4*	-92.2*	-1.5%
Cc1cc(/C=N/NC(=O)C(O)(c2ccccc2)c2ccccc2)c(C)n1-c1cccc(C(=O)O)c1	10.6%	/	-18.5	/	5.2%
O=C(CNC(=O)c1ccccc1Br)N/N=C\c1cc([N+](=O)[O-])cc(Br)c1O	4.0%	?	?	-72.8*	0.8%
CCCN(CC1CC1)c1nc(C)nc(Nc2c(Cl)cc(Cl)cc2Cl)c1Cl	5.7%	/	-0.7	16.4	14.6µM*
CCN(CC)C(=O)Cn1cc(C(=O)C(=O)Nc2ccc3c(c2)OCO3)c2ccccc21	/	/	-9.3	-5.5	/
CCNC(=O)C1(C)CCCN(C(=O)c2cc(-c3ccccc3)cs2)C1 (stereo not given)	/	/	6.6	3.7	/
COc1cc(OC)c2cc(C(=O)N/N=C/c3cccc(OC)c3O)[nH]c2c1	-14.4%	-0.2%	?	-75.5*	1.5%
O=C(NCc1ccco1)c1ccc(Cl)c(S(=O)(=O)Nc2ccccc2)c1	0.4%	-5.5%	-9.6	-4.8	3.8%
SMILES	uPA generation	MBNL1 CUG block	Six1-Eya2 inh	CtBP-E1A blk	Mito fusion yeast
COc1ccc(S(=O)(=O)N(C)C[C@H]2Oc3ccc(NS(=O)(=O)c4ccc(F)cc4)cc3C(=O)N([C@H](C)CO)C[C@@H]2C)cc1	?	/	-5.1	-0.3	/
C/C(=N\NC(=O)c1nnn(-c2nonc2N)c1C(C)C)c1cc(C)sc1C	6.6%	6.5%	4.4	2.7	31.6µM*
COc1cccc(/C=N/NC(=O)c2nc(-c3ccccc3)cc(-c3ccccc3)n2)c1O	-0.1%	-21.6%	-2.5	-5.6	2.8%
O=C(Nc1cc(C(F)(F)F)ccc1N1CCCCC1)C1=COCCO1	/	/	-3.5	4.9	/
CCC(c1nnc(SCC(=O)Nc2cc(C)on2)o1)N(C)C (stereo not given)	-10.5%	/	?	-91.2*	-1.8%
S=C(Nc1ccc2c(c1)OCO2)N1CCN(Cc2ccco2)CC1	4.47µM*	0.8%	-0.3	-15.5	2.0%
O=C(CNC(=O)c1ccccc1Br)N/N=C/c1cccs1	3.2%	?	-9.9	/	2.9%
O=C(N/N=C/C(Br)=C\c1ccccc1)c1n[nH]c2c1CCC2	-49.2%	27.3%	-20.7	-87.4*	-10.8%
